# High-throughput results deposited in PubChem by National Center for Advancing Translational Sciences (NCATS).
# TrxR1 substrate: rat thioredoxin reductase 1 substrate activity; O89049; purified TrxR1 substrate turnover, NADPH consumption readout; Potency, µM (titrated, usually from 114 µM), for inactives: at the top dose activity change, negative = substrate turnover; 0.01% of 390,000 active; AID 588456; further: potency means the concentration at half of the fitted maximal effect; nearly all actives have a fitted effect of over 50% in size
#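 Rat TrxR1, dispensed at 90 nM, was prereduced with 400 uM NADPH (final) for 5 min at ~22 deg C, then incubated with compound 15 min before 400 uM selenite. A first-read NADPH fluorescence drop versus no-compound background flagged substrates.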
# USP1-UAF1 inh: USP1/UAF1 (human) deubiquitinase inhibition. Potency, µM (titrated, usually from 57.1 µM), inactives show top-dose activity change, negative = inhibition, hits mostly inhibitors. recombinant USP1/UAF1, Ub-Rhodamine cleavage fluorescence. 0.23% of 390,000 active; further: potency means the concentration at half of the fitted maximal effect; nearly all actives have a fitted effect of over 60% in size
#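 Step one: compound is pinned into 1nM USP1/UAF1 in HEPES pH 7.8 buffer with TCEP. Step two: 15 min room-temperature incubation. Step three: Ub-Rho (150nM final) starts cleavage, tracked by fluorescence over six one-minute reads.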
# GALK inhibitor: galactokinase (human) inhibition; P51570; Purified GALK, Kinase-Glo residual ATP luminescence; Potency, µM (titrated, usually from 57.5 µM), without a hit: at the highest dose activity change, negative = inhibition, usual class: inhibitors; 0.007% of 270,000 active; further: potency means the concentration at half of the fitted maximal effect
# Target sequence (P51570 whole entry, looked up): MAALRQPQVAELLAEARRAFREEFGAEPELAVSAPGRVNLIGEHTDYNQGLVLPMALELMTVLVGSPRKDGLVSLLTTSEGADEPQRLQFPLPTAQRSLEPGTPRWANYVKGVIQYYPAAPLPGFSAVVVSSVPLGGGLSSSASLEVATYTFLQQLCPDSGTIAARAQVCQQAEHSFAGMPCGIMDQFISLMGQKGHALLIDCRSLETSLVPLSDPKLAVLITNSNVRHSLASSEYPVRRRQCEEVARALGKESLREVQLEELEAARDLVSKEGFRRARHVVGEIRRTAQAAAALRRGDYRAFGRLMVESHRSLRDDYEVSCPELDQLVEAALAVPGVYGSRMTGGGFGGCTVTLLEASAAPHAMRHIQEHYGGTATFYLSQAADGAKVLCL
#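 The enzyme phosphorylates galactose (100 uM) using ATP (35 uM); inhibition is detected as higher residual ATP, quantified by bioluminescence after 1 h reaction at room temperature, pH 8.0.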
# TrxR1 inh: rat TrxR1 inhibition | AID 588453 | Potency, µM (titrated, usually from 114 µM), without a hit: at the highest dose activity change, negative = inhibition, usual class: inhibitors | recombinant rTrxR1, NADPH fluorescence consumption, selenite substrate | 1% of 390,000 active; further: potency means the concentration at half of the fitted maximal effect; nearly all actives have a fitted effect of over 65% in size
#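 Rat TrxR1 (90 nM in the dispensed reagent) was pre-reduced with 400 uM NADPH for 5 min at room temperature, then incubated with compound for 15 min. After 400 uM selenite was added, NADPH fluorescence (Ex 340/Em 450 nm) was followed for 8 min.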
# Coupling enz: inhibits coupling enzyme system, counter-screen for aldolase hits; coupling enzyme system counterscreen, AmpLite Red fluorescence; activity change, negative = inhibition, % at 58.2 µM, hits read low; 0.67% of 290,000 active; AID 2472; in the data active means activity change below about -30%
#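 Activity here indicates interference with the coupling reaction, not aldolase inhibition. Compounds at 57.5 uM final met coupling enzymes for 10 min at RT; substrate and AmpLite Red detection followed, with a 525/598 nm fluorescence read after 20 min.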
# An asterisk follows results filed as active; u = inconclusive; x = not tested or not shown; ! = a repeat was not active; [ ] = another dose, or the depositor's remark. Sampled rows, rich in hits. Any-hit rate of the full collection: about 1.5%. Unless noted, the call rests on the fitted dose curve; in most records, active means well fitted curve in the direction sought with a large enough effect; inconclusive means small, poorly fitted or top-dose-only effect, or another doubt; inactive means no such curve, though single readings can be large; an effect the other way counts as inactive or inconclusive. On the % scale 0 is the no-effect control and ±100 the full control effect.
SMILES,TrxR1 substrate,USP1-UAF1 inh,GALK inhibitor,TrxR1 inh,Coupling enz
COc1ccc(-c2ccc(C(=O)C3CC3)cc2)cc1,-2%,-16%,3%,7%,1
O=C1/C(=C/c2ccc(O)c(O)c2)Oc2ccccc21,x,x,x,x,-10
CC(C)(C)n1ncc2c(=O)n(Cc3c(Cl)ccc(Cl)c3Cl)cnc21,-1%,x,x,9%,x
O=C(COC(=O)c1cccc2c1C(=O)c1ccccc1C2=O)NC1CCCCC1,0%[57.1 µM],-22%,-3%,-3%[57.1 µM],-13
CC1CCN(C(=O)Nc2ccc3nc(-c4ccco4)c(-c4ccco4)nc3c2)CC1,-15%,x,x,4µM*,x
CC1CCCN(C(=O)/C(=C/c2ccco2)NC(=O)c2ccccc2)C1 (stereo not given),-3%,-4%,-1%,u,-1
CC1=CC2(O)OCCN(CCO)C2=CC1=O (stereo not given),5%[57.1 µM],-18%,-1%,-6%,-67*
CC(=O)Nc1ccc(NC2=C/C(=N/S(=O)(=O)c3cccs3)c3ccccc3C2=O)cc1,1%[57.1 µM],16µM*,-1%,19%[57.1 µM],-35*
CS(=O)(=O)c1ccc(Sc2nc3ccccc3s2)c([N+](=O)[O-])c1,-4%,-19%,-3%,40µM*,1
Cc1nc2ccc(N=NN(C)C)cc2[nH]1,0%,-24%,3%,11%,-35*
COc1ccc(Nc2nc(C)cc(C)c2C(N)=O)c(OC)c1,8%,-25%,3%,9%,-40*
CC(C)(C)OC(=O)N[C@@H](Cc1ccccc1)c1nnc(SCC(N)=O)o1,-2%,-12%,11%,21%,1
CCN1CCc2c(sc(NC(=S)NC(=O)c3cccc(F)c3)c2C(N)=O)C1,-5%,x,x,-10%,x
COc1cc(CN2CCN(S(=O)(=O)c3ccc(NC(C)=O)cc3)CC2)cc(OC)c1O,1%,12%,4%,13µM*,-6
CCC(C)(C)C(=O)O[C@@H]1C[C@@H](C)C=C2C=C[C@H](C)[C@H](CC[C@@H]3C[C@@H](O)CC(=O)O3)[C@H]21,x,x,x,x,0
COc1ccc(OC)c2c(/C=C/c3c(C)[nH]c4ccccc34)ccnc12,0%,x,x,4%,x
Cc1ccccc1NC(=O)COc1ccccc1C(=O)Nc1ccccc1,5%,x,x,32%,x
CN(C)c1ccc(C=c2c3ccccc3n3c2c2ccccc2[n+]3C)cc1,-19%,u,x,32µM*,x
O=C(CCS(=O)(=O)c1nc(-c2cccs2)cc(C(F)(F)F)n1)Nc1ccc(F)c(Cl)c1,18%[2.29 µM],u,x,u,x
O=C(/C=C/C#Cc1cccc(NS(=O)(=O)c2ccccc2)c1)NO,x,x,x,x,-9
CCC(Nc1ncnc2ccc(-c3c(C)noc3C)cc12)c1ccccc1 (stereo not given),x,x,x,x,1
COc1cc2[nH]c3c(N4CCN(c5ccc(Cl)cc5)CC4)ncnc3c2cc1OC,36%,-25%,0%,23%,-1
CCc1ccc(S(=O)(=O)Nc2ccc(O)c3c(=O)cc(-c4ccccc4Cl)oc23)cc1,-3%,u,-1%,11%,1
CCOC(=O)c1nnn(-c2nonc2-n2cccc2)c1CCl,13%,2%,-1%,13µM*,1
CCCC(=O)OCCNc1cc(SCc2ccco2)c2nonc2c1[N+](=O)[O-],-16%,-8%,1%,4µM*,-13
SMILES,TrxR1 substrate,USP1-UAF1 inh,GALK inhibitor,TrxR1 inh,Coupling enz
COc1ccc(NC(C)=O)c([N+](=O)[O-])c1[N+](=O)[O-],5%,2%,x,5µM*,x
O=C(NC(=S)Nc1ccc(Cl)c(C(=O)O)c1)c1cccc(COc2ccccc2)c1,-1%,u,-2%,71µM*,11
CCSc1nc(-c2ccco2)ccc1C#N,16%,-13%,0%,7.9µM*,1
CCCCC1=CC2=CC(=O)C(C)(OC(=O)CC)C(=O)C2=CN1CCc1c[nH]c2ccccc12 (stereo not given),1%[57.1 µM],-6%,0%,-2%[57.1 µM],-2
COCCN1C(=O)/C(=C/c2ccc(N3CCCC3)cc2)SC1=S,-6%[57.1 µM],5µM*,-2%,7%[57.1 µM],1
c1cc2cn[nH]c2cc1NC1CCCCCC1,13%,-5%,1%,14%,-67*
O=c1[nH]c(CN2CCN(c3ccccc3Cl)CC2)nc2ccsc12,7%,-19%,-1%,11%,0
O=S1(=O)C=C(Sc2nnc(-c3ccccc3)o2)c2ccccc21,7%,-10%,6%,0.4µM*,-1
Cc1noc(C)c1-c1ccc2ncnc(NCc3cccc(C(F)(F)F)c3)c2c1,x,x,x,x,0
Ic1ccc(Nc2nc(NCCN3CCOCC3)nc(N3CCOCC3)n2)cc1,-4%,x,x,15%,x
C[n+]1c(-c2ccccc2)cc2c(=Cc3ccc([N+](=O)[O-])cc3)c3ccccc3n21,6%[11.4 µM],3.5µM*,x,3%[11.4 µM],x
Cc1ccc(NC(=S)N2CCOCC2)cc1,11%,-12%,2%,8%,2
CCN1CCc2nc(N)oc2CC1,13%[57.1 µM],-28%,x,22µM*,x
CC(=O)Nc1sc(/C(C#N)=C/c2ccc(Cl)c(Cl)c2)nc1-c1ccc(C)cc1,-4%,17%,2%,-3%,-44*
CC(=O)N(Cc1ccc(F)cc1)C1=C(NCCc2ccccc2)C(=O)c2ccccc2C1=O,-3%[57.1 µM],u,1%,11%[57.1 µM],-47*
Cc1ccc(C(=O)/C=C/C(=O)c2ccc(C)cc2)cc1,2%[57.1 µM],-13%,-1%,3.2µM*,2
[O-]/C(=C(\C(=S)Nc1cccc2ccccc12)[n+]1ccccc1)c1ccc(Cl)s1,5%[11.4 µM],-5%,-2%,0%,-39*
COC1=C(Nc2ccc(C)cc2)C(=O)c2ccccc2C1=O,-2%,-18%,3%,3%,-32*
C[C@H]1Cc2c(COc3ccccc3)nc3c(c2CO1)CN(S(=O)(=O)c1ccc(Cl)c2nonc12)CC3,x,x,x,x,-3
COc1ccc(S(=O)(=O)n2nc(OC(=O)c3ccncc3)cc2N)cc1,2%,-20%,1%,28µM*,6
CC[C@H](C)[C@H](NC(=O)[C@H](CC(=O)O)NC(=O)[C@H](CC(C)C)NC(=O)[C@H](Cc1cnc[nH]1)NC(=O)[C@H](C)NC(=O)[C@H](Cc1ccccc1)NC(=O)[C@H](Cc1ccc(O)cc1)NC(=O)[C@@H](NC(=O)[C@H](C)NC(=O)[C@H](CCC(=O)O)NC(=O)[C@H](CCCCN)NC(=O)[C@H](CC(=O)O)NC(=O)[C@H](CCSC)NC(=O)[C@H](CC(C)C)NC(C)=O)C(C)C)C(=O)N[C@H](C(=O)N[C@@H](Cc1c[nH]c2ccccc12)C(=O)O)[C@@H](C)CC,x,x,x,x,3
N#Cc1c(N(CCO)CCO)nc(N)c2c(N)nc3c(c12)CC(=O)N3Cc1cccs1,-8%,u,4%,8%,-31*
O=C(NCc1ccccc1)C1(CC2CC(c3ccccc3)=NO2)CCNCC1 (stereo not given),4%,-12%,x,22µM*,x
